Compounds without any hit were thinned out: in the full panel of roughly 83,000, 20% have a hit.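 Negative percent growth values reflect cell death: -40 means 40% of the cells present at the start died, and -100 means all died.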 Values without a mark were called inactive. Activity calls are given as the source filed them. How the source made its calls: active means growth percent below 10; inactive means the rest.
Tests used:
Experiment in all cases: NCI-60 one-dose screen, 48 h (100 = growth as untreated, 0 = no growth, -100 = all killed)
Conditions in all cases: 10 µM unless noted
NCI-H23 lung = test system: NCI-H23 lung
NCI-H226 lung = test system: NCI-H226 lung
NCI-H322M lung = test system: NCI-H322M lung
HOP-62 NSCLC = test system: HOP-62 NSCLC
NCI-H460 lung = test system: NCI-H460 lung
NCI-H522 lung = test system: NCI-H522 lung
A549/ATCC NSCLC = test system: A549/ATCC NSCLC
786-0 renal = test system: 786-0 renal
COLO 205 colon = test system: COLO 205 colon
DU-145 prostate = test system: DU-145 prostate
K-562 leukemia = test system: K-562 leukemia
MALME-3M melanoma = test system: MALME-3M melanoma
MDA-MB-231 breast = test system: MDA-MB-231 breast
RXF 393 renal = test system: RXF 393 renal
SF-268 CNS = test system: SF-268 CNS
SF-295 CNS = test system: SF-295 CNS
SF-539 CNS = test system: SF-539 CNS
UACC-257 melanoma = test system: UACC-257 melanoma
HCT-15 colon = test system: HCT-15 colon
M14 melanoma = test system: M14 melanoma

Row | Compound | growth (NCI-H23 lung) | growth (NCI-H226 lung) | growth (NCI-H322M lung) | growth (HOP-62 NSCLC) | growth (NCI-H460 lung) | growth (NCI-H522 lung) | growth (A549/ATCC NSCLC) | growth (786-0 renal) | growth (COLO 205 colon) | growth (DU-145 prostate) | growth (K-562 leukemia) | growth (MALME-3M melanoma) | growth (MDA-MB-231 breast) | growth (RXF 393 renal) | growth (SF-268 CNS) | growth (SF-295 CNS) | growth (SF-539 CNS) | growth (UACC-257 melanoma) | growth (HCT-15 colon) | growth (M14 melanoma)
1 | O=C(/C=C/c1cccnc1)/C=C/c1cccnc1 | -5.04% (active) | 2.94% (active) | 122% | 98.9% | 18.5% | -91.2% (active) | 6.27% (active) | 5.1% (active) | -84.8% (active) | -29.6% (active) | -15.2% (active) | -8.19% (active) | 20.4% | -84.9% (active) | -64% (active) | 41.6% | -46.1% (active) | 31.2% | -9.07% (active) | –
2 | CCC(CC)NCCCCCNc1cc(OC)cc2cccnc12 | 94.7% | 96.6% | 120% | 84.6% | 105% | 97.7% | 96.1% | 95% | 82.7% | 102% | 85.1% | 119% | 83.9% | 88.1% | 85.3% | 113% | 92% | 101% | 92.6% | –
3 | CO[C@H]1CC(O[C@@H]2/C(C)=C/C[C@@H]3C[C@@H](C[C@]4(CC[C@H](C)[C@@H](C5CCCCC5)O4)O3)OC(=O)[C@@H]3C=C(C)/C(=N/O)[C@H]4OC/C(=C\C=C\[C@@H]2C)[C@]43O)O[C@@H](C)C1O (stereo partly drawn) | -76.2% (active) | -84.2% (active) | -78% (active) | -88.8% (active) | -82.3% (active) | -73.4% (active) | -82.9% (active) | -91.1% (active) | -79.4% (active) | -96.1% (active) | -36.7% (active) | -46.3% (active) | -89% (active) | -97.2% (active) | -92.2% (active) | -89.5% (active) | -68.8% (active) | -81.6% (active) | -75.1% (active) | –
4 | O=C(Nc1ccc(Cl)cc1Cl)Nc1ccc(-c2cccnc2)cc1N1CCC(CO)CC1 | 29% | 55.4% | 61.5% | 42% | 35.1% | 53.4% | 27.2% | 52.3% | 16.1% | 54.2% | 17.7% | 41.3% | 13.6% | 49.5% | 48.4% | 81.6% | 30.9% | 47.8% | 26.8% | –
5 | CCOC(=O)c1c2c(c(C)n1Cc1ccc(OC)cc1)-c1nc(N)ncc1CC2 | 125% | 92.2% | 113% | 83.5% | 111% | 114% | 110% | 98.5% | 116% | 116% | 88.8% | 132% | 97.2% | 116% | 110% | 104% | 112% | 121% | 113% | –
6 | COC(=O)[C@]12CC[C@@H](C)[C@H](C)[C@@H]1C1=CC[C@@H]3[C@@]4(C)C=C(O)C(=O)[C@@]5(C)COC(=C54)C[C@@]3(C)[C@]1(C)CC2 | -73.1% (active) | -48.9% (active) | -25.3% (active) | -50.8% (active) | -66.2% (active) | -70.2% (active) | -59.5% (active) | -89.5% (active) | -63.9% (active) | -80.7% (active) | -97.8% (active) | -59% (active) | -52.7% (active) | -82.4% (active) | -45.3% (active) | -57.4% (active) | -91.4% (active) | – | -82.3% (active) | -63.2% (active)
7 | O=C1C(Cl)=C(N=Nc2c(Cl)c(O)c3ccccc3c2O)C(=O)c2ccccc21 | 68.2% | 90.1% | 45% | 52.1% | 55.7% | 72.7% | 51.9% | 98.4% | 86.7% | 81.3% | 37.1% | 43.1% | 61.2% | 88.5% | 77.9% | 33.2% | 96.2% | – | 61.7% | 59.5%
8 | COc1ccc2c(c1)[nH]c(=O)c1c3cc(OC)c(OC)cc3cn21 | 42.5% | 44.6% | 20.7% | 47.4% | 6.39% (active) | -2.16% (active) | -22.1% (active) | 32.1% | -34.8% (active) | -87.2% (active) | 0.148% (active) | 56.7% | 26.4% | 0.926% (active) | 9.67% (active) | 13.6% | 10.7% | 82.6% | -6.44% (active) | 23.6%
